Peg3 prom inh-1: Peg3 promoter activity inhibition; HeLa PEG-Prom luciferase reporter, luminescence, overnight; hit rate 1.7% among 360,000; AID 588405; inhibition, % at 20 µM;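 active = inhibition of at least 50% at 20 µM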
TROY NFkB inh: inhibitors of TROY-dependent NF-kB signaling; Q293 LMP1-TROYcd NF-kB luciferase reporter, 4 h; inhibition, % at 10 µM; hit rate 0.98% among 360,000; AID 1347056;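 active = compounds whose plate-normalised and pattern-corrected inhibition of the luciferase reporter signal at the single screening dose is 50% or more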
LMP1 NFkB inh: reduces LMP1-driven NF-kappaB luciferase signal; LMP1-induced NF-kappaB luciferase reporter cells, luminescence; inhibition, % at 12.5 µM; hit rate 0.69% among 350,000; in the data active = inhibition above about 41%; inconclusive = no clear call, values can overlap the other calls;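 also: 0% = neutral control wells and 100% = reference inhibitor control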
Shn3 3UTR inh: reduces Shn3 3'UTR luciferase signal in osteoblasts. Clone20 osteoblast Shn3 3'UTR firefly luciferase, 24 h. hit rate 0.52% among 360,000. inhibition, % at 12.5 µM. AID 588674;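 active = mean inhibition of at least 75% with every replicate also reaching 75%; inconclusive = mean inhibition at least 75% but some replicate below; inactive = mean inhibition below 75%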;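 also: 0% = median of neutral control wells and 100% = pilot-screen positive control compound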
TRPM1 prom inh: inhibitors of MITF-driven TRPM1 promoter in melanoma cells; SK-MEL-5 TRPM1 promoter luciferase, 24 h; inhibition, % at 12.5 µM; hit rate 0.83% among 330,000;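 active = mean inhibition across replicates of 60% or more, whatever share of single replicates reaches that level; inconclusive = some that reach 60%, reason not given; inactive = mean inhibition across replicates below 60%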
TWEAK Fn14 block: inhibitors of TWEAK-Fn14 interaction signaling; TWEAK-stimulated Fn14 reporter cells, luciferase luminescence, 8 h; inhibition, % at 10 µM; hit rate 2% among 360,000; AID 1159606; in the data active = inhibition above about 50%
Peg3 prom inh-2: confirmation of Peg3 promoter inhibitors | shares compounds with Peg3 prom inh-1 | HeLa PEG-Prom luciferase reporter, luminescence, overnight | inhibition, % at 20 µM | hit rate 84% among 1,300;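 active = at 20 µM dose, 40% or more inhibition averaged across four replicates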
* hit, by the source's call. In the library only some 4.1% were active in any assay of this set; here they are far more common.

For O=C(/C=C/c1cccc(F)c1)N1CCN(c2ccccn2)CC1 the results were Peg3 prom inh-1 -23.7, TROY NFkB inh -35.8, LMP1 NFkB inh -4.0, Shn3 3UTR inh -7.5, TRPM1 prom inh -22.0 and TWEAK Fn14 block -4.5.
`CCOC(=O)c1cnc2c(cnn2C)c1NCCCN(C)C` gave Peg3 prom inh-1 62.0*, TROY NFkB inh -3.7, LMP1 NFkB inh -2.6, Shn3 3UTR inh 2.5, TRPM1 prom inh -0.8, TWEAK Fn14 block -15.2 and Peg3 prom inh-2 55.8*.
`NS(=O)(=O)c1cc(C(=O)N2CCNC(=O)C2)ccc1Cl` gave Peg3 prom inh-1 14.5, TROY NFkB inh -1.8, LMP1 NFkB inh -3.3, Shn3 3UTR inh 7.6, TRPM1 prom inh 2.8 and TWEAK Fn14 block 20.0.
`O=C(c1ccc(Cl)cc1)N1CCCCC(Sc2nnc(-c3ccc4c(c3)OCO4)o2)C1=O` (centres undefined) gave Peg3 prom inh-1 54.0*, TROY NFkB inh 57.8*, LMP1 NFkB inh 74.8*, Shn3 3UTR inh 70.0, TRPM1 prom inh 80.3*, TWEAK Fn14 block 97.6* and Peg3 prom inh-2 58.2*.
For CS(=O)(=O)N1CCC(C(=O)NCc2ccc3c(c2)OCO3)CC1 the results were Peg3 prom inh-1 -0.6, TROY NFkB inh 6.2, LMP1 NFkB inh 6.0, Shn3 3UTR inh -1.7, TRPM1 prom inh 2.7 and TWEAK Fn14 block 5.1.
Screening O=C(O)c1ccc(Nc2nc3c(s2)CCCC3)cc1 returned Peg3 prom inh-1 66.7*, TROY NFkB inh 23.1, LMP1 NFkB inh 39.0, Shn3 3UTR inh 27.6, TRPM1 prom inh 64.4*, TWEAK Fn14 block 90.9* and Peg3 prom inh-2 54.2*.
For COc1ccc(Nc2cc3n(c(=O)n2)CCc2cc(OC)c(OC)cc2-3)cc1 the results were Peg3 prom inh-1 -24.3, TROY NFkB inh 16.2, LMP1 NFkB inh 12.5, Shn3 3UTR inh -5.0, TRPM1 prom inh -41.5 and TWEAK Fn14 block -42.8.
For CCNC(=O)N1CCC(n2nccc2NC(=O)CCCc2ccccc2)CC1 the results were Peg3 prom inh-1 -8.1, TROY NFkB inh -18.2, LMP1 NFkB inh 2.3, Shn3 3UTR inh -1.4, TRPM1 prom inh 9.4 and TWEAK Fn14 block 15.4.
Cc1ccc(S(=O)(=O)N2CCCCC2)cc1C(=O)N(C)CC(=O)Nc1ccc(Cl)c(C(F)(F)F)c1 was read as Peg3 prom inh-1 53.2*, TROY NFkB inh 32.4, LMP1 NFkB inh -7.5, Shn3 3UTR inh 60.2, TRPM1 prom inh 19.6, TWEAK Fn14 block 22.1 and Peg3 prom inh-2 56.1*.
For CC(=O)/C(=N/Nc1ccc(C)cc1)Sc1nnc(CCc2ccccc2)n1-c1ccccc1 the results were Peg3 prom inh-1 30.2, TROY NFkB inh -11.0, LMP1 NFkB inh 2.0, Shn3 3UTR inh -2.0, TRPM1 prom inh -4.5 and TWEAK Fn14 block -0.9.
`CC(C)(C)c1ccc(CN2N=Nc3ccccc3S2(=O)=O)cc1` gave Peg3 prom inh-1 94.3*, TROY NFkB inh -15.6, LMP1 NFkB inh -4.7, Shn3 3UTR inh 14.4, TRPM1 prom inh 0.9, TWEAK Fn14 block 29.2 and Peg3 prom inh-2 55.0*.
`COc1ccc(C2C3(C#N)C(N)=NC(OC)(OC)C23C#N)cc1` (centres undefined) gave Peg3 prom inh-1 17.1, TROY NFkB inh -0.5, LMP1 NFkB inh -0.9, Shn3 3UTR inh 3.7, TRPM1 prom inh 18.3 and TWEAK Fn14 block 11.8.
CC(C)(c1ccccc1)c1ccc(OCC(O)CNC2CCN(Cc3ccccc3)CC2)cc1 (centres undefined) was read as Peg3 prom inh-1 107.4*, TROY NFkB inh 21.0, LMP1 NFkB inh -13.1, Shn3 3UTR inh 37.5, TRPM1 prom inh 79.1*, TWEAK Fn14 block -69.2 and Peg3 prom inh-2 98.8*.
COC(=O)C1=C(CN2CCCc3ccccc32)NC(=O)NC1c1ccc(F)cc1 (centres undefined) was read as Peg3 prom inh-1 81.3*, TROY NFkB inh 63.7*, LMP1 NFkB inh 37.5, Shn3 3UTR inh 73.6, TRPM1 prom inh 86.8*, TWEAK Fn14 block 85.1* and Peg3 prom inh-2 66.6*.
O=C(COC(=O)CSc1ccc(F)cc1)NNC(=O)c1ccc([N+](=O)[O-])cc1 was read as Peg3 prom inh-1 -2.9, TROY NFkB inh -6.1, LMP1 NFkB inh 7.7, Shn3 3UTR inh 3.4, TRPM1 prom inh 11.8 and TWEAK Fn14 block -31.0.
